Source: PubChem BioAssay (EPA / NIEHS)
“And” between values parts separate entries of the source, which are not always exact repeats. Equal values may be shown once. Some compounds were tested as several samples or in several runs, with calls that do not always agree. The source made the active and inactive calls. The calls were made as follows: active = hit-call score of the fitted dose curve at least 0.9, where 1 is the maximum; inactive = score below 0.9.

read-out: Urokinase-type plasminogen activator receptor (uPAR), PLAUR (gene 5329); assay: BSK_4H_uPAR: BioMAP Diversity Plus: 4H Assay for Urokinase-type plasminogen activator receptor (uPAR) Biomarker Activity (AID 2283030); conditions: primary human endothelial cells (HUVEC); actives raise or lower the signal
Procedure: BSK_4H is a cell-based, multiplexed-readout assay that uses umbilical vein endothelium, a human vascular primary cell, with measurements taken at 24 hours after chemical dosing in a 96-well plate.BSK_4HAR is an assay component measured in the BSK_4H assay. It measures uPAR antibody related to regulation of gene expression using ELISA technology.Data from the assay component BSK_4HAR was analyzed into 1 assay endpoint. This assay endpoint, BSK_4HAR, was analyzed with bidirectional fitting relative to DMSO as the negative control and baseline of activity. Using a type of binding reporter, gain or loss-of-signal activity can be used to understand changes in the signaling as they relate to the gene PLAUR. Furthermore, this assay endpoint can be referred to as a primary readout, because this assay has produced multiple assay endpoints where this one serves a signaling function. To generalize the intended target to other relatable targets, this assay endpoint is annotated to the cytokine intended target family, where the subfamily is plasmogen activator.
The levels of cell surface (or secreted, indicated by the prefix "s") biomarker endpoints were measured by ELISA. Overt cytotoxicity to cells in confluent adherent cultures (all systems other than the BT system) was assessed by measuring total protein levels using sulforhodamine B (SRB) staining in parallel cultures at the time of biomarker measurements, indicated as SRB endpoints. For proliferation assays for adherent cell types, individual cell types are cultured at sub-confluence and relative cell numbers quantified by SRB staining at time points optimized for each system (48 h: 3C and CASM3C systems; 72 h: BT and HDF3CGF systems; 96 h: SAg system). SRB was performed by staining cells with 0.1% SRB after fixation with 10% TCA and reading wells at 560 nm.Viability and proliferation of PBMC (T cells) was quantified by Alamar Blue reduction for the SAg and BT systems. For PBMC viability (referred to as PBMC Cytotoxicity within the assay endpoint names), cells were plated (75,000/well in a 96-well plate) and then chemical samples added for 1 h before addition of activators, SEB and TSST-1 (20 ng/mL final concentration each). Cells were incubated for 90 h. Then, Alamar Blue (20 uL/well) (Invitrogen, Cat DAL1100) was added for 6 h, and the plates were read with a fluorescence microplate reader at 546/580 nm (excitation/emission). For PBMC proliferation, cells were plated and activated as above but incubated for only 16 h prior to addition of Alamar Blue. Plates were read after 6 h.

SMILES	outcome	AC50
Cc1ccccc1CO[C@@H]1C[C@@]2(C(C)C)CC[C@]1(C)O2	inactive	
CCC(C)(CC)c1cc(NC(=O)c2c(OC)cccc2OC)on1	inactive	
CCC(C)c1cc([N+](=O)[O-])cc([N+](=O)[O-])c1O (stereo not given)		11.5 µM (active)
c1cc2ccc3cccc4ccc(c1)c2c34	inactive	
COc1ccc(O)c(C(C)(C)C)c1	inactive	
CC1=C2C[C@H]3[C@@H](CC=C4C[C@@H](O)CC[C@@]43C)[C@@H]2CC[C@]12O[C@@H]1C[C@H](C)CN[C@H]1[C@H]2C	inactive	
O=C(O)C(F)(F)C(F)(F)C(F)(F)C(F)(F)C(F)(F)C(F)(F)C(F)(F)C(F)(F)F	inactive	
Cc1cc(-c2ccc(N)c(C)c2)ccc1N	inactive	
Sc1ccccc1	inactive	
CN(C)CCO	inactive	
NS(=O)(=O)C(F)(F)C(F)(F)C(F)(F)C(F)(F)C(F)(F)C(F)(F)C(F)(F)C(F)(F)F		29.3 µM (active) and 43.7 µM (active) and 45.6 µM (active)
Cc1ccccc1[N+](=O)[O-]	inactive	
CC(C)(c1ccccc1)c1ccc(O)cc1		32 µM (active)
CCC(C)(c1ccc(O)cc1)c1ccc(O)cc1		34.8 µM (active)
CCCN(CCC)N=O	inactive	
Nc1ccc(-c2ccc(N)cc2)cc1	inactive	
O=C(O)C(F)(F)C(F)(F)C(F)(F)C(F)(F)C(F)(F)C(F)(F)C(F)(F)C(F)(F)C(F)(F)F	inactive	47 µM (active) and 55 µM (active)
O=C(NC(=O)c1c(F)cccc1F)Nc1cc(Cl)c(OC(F)(F)C(F)F)c(Cl)c1	inactive	
Cc1cc(O)ccc1Cl	inactive	
CCCCCCCCCC[N+](C)(C)CCCCCCCCCC		6.83 µM (active)

SMILES	outcome	AC50
Oc1ccc(C(c2ccc(O)cc2)(C(F)(F)F)C(F)(F)F)cc1		32.5 µM (active)
Clc1ccc(C(Cl)(Cl)Cl)cc1	inactive	
CCC(=O)O[C@H]1CC[C@H]2[C@@H]3CCC4=CC(=O)CC[C@]4(C)[C@H]3CC[C@]12C		30.3 µM (active)
Clc1ccc(C(c2ccccc2Cl)C(Cl)(Cl)Cl)cc1 (stereo not given)		21.2 µM (active)
Oc1c(Cl)c(Cl)c(Cl)c(Cl)c1Cl		5.58 µM (active) and 9.79 µM (active)
COS(=O)(=O)OC	inactive	
O=NN(c1ccccc1)c1ccccc1	inactive	
CCNc1nc(NC(C)C)nc(SC)n1	inactive	
ClC1=C(Cl)[C@]2(Cl)[C@@H]3[C@@H]4C[C@@H]([C@H]5O[C@@H]45)[C@@H]3[C@@]1(Cl)C2(Cl)Cl	inactive	
O=S(=O)(O)C(F)(F)C(F)(F)C(F)(F)C(F)(F)C(F)(F)C(F)(F)F	inactive	
CCOCCOC(C)=O	inactive	
Cc1cccc(C)c1N	inactive	
CCSC(=O)N(CC)C1CCCCC1	inactive	
CCOC(=O)C(O)(c1ccc(Cl)cc1)c1ccc(Cl)cc1		31.3 µM (active)
c1ccc(-c2ccccc2)cc1	inactive	
CCCCCCOC(=O)c1ccccc1C(=O)OCCCCCC	inactive	
N#Cc1ccc(N(CC(N)=O)CC(F)(F)F)cc1C(F)(F)F	inactive	
CCCCCCCCOC(=O)c1ccccc1C(=O)OCCCCCCCC		3.7 µM (active)
Cc1ccc(O)c(C)c1	inactive	
